CF NFkB block – inhibitors of cystic fibrosis induced NF-kB | inhibition, % at 5 µM | 0.86% of 360,000 active | KKLEB NF-kB-GFP reporter, PAF-induced, GFP fluorescence overnight;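 active means at least 50% inhibition at 5 µM, scaled per plate between neutral and stimulator controls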;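 further: PAF is a Pseudomonas aeruginosa culture filtrate used as stimulus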
Peg3 promoter – reduces Peg3 promoter-driven luciferase expression in HeLa | 1.7% of 360,000 active | HeLa PEG-Prom luciferase reporter, luminescence, overnight | inhibition, % at 20 µM | AID 588405;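 active means inhibition of at least 50% at 20 µM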
HIF-2a inh – inhibitors of HIF-2a | inhibition, % at 18.8 µM | 786-0 RCC cells HIF-2a reporter, luciferase luminescence, overnight | 0.72% of 360,000 active | AID 624352;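 active means inhibition of the luminescence signal of 40% or more relative to plate controls, in a single-dose primary screen at 18.75 µM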
KKLEB tox – reduces viability of KKLEB cystic fibrosis airway cells. KKLEB CF airway cells viability, ATPlite luminescence, overnight; stronger effect = lower value; cells stimulated with P. aeruginosa culture filtrate. activity change (cytotoxicity), % at 5 µM. 0.36% of 360,000 active;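 active means corrected activity change at or below -50% at 5 µM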
MITF TRPM1 inh – reduces MITF-dependent TRPM1 promoter luciferase signal | SK-MEL-5 TRPM1 promoter luciferase, 24 h | inhibition, % at 12.5 µM | 0.83% of 330,000 active;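 active means mean inhibition across replicates of 60% or more, whatever share of single replicates reaches that level; inconclusive means some that reach 60%, reason not given; inactive means mean inhibition across replicates below 60%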
Shn3 3UTR inh – Schnurri-3 reporter inhibition in Clone20 osteoblasts; inhibition, % at 12.5 µM; 0.52% of 360,000 active; AID 588674; Clone20 osteoblast Shn3 3'UTR firefly luciferase, 24 h;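 active means mean inhibition of at least 75% with every replicate also reaching 75%; inconclusive means mean inhibition at least 75% but some replicate below; inactive means mean inhibition below 75%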
Each line names hits and unclear results; the compound was inactive in the other large screens. Hits are enriched below; roughly 2.7% of the tested compounds scored in any of these assays.

COc1ccccc1N(CC(=O)NCCSCc1ccc(Cl)cc1)S(C)(=O)=O	none
CCCCn1nnnc1C1(C)CCC(=O)N1Cc1cccc(F)c1 (stereo unspecified)	none (no result: CF NFkB block, Peg3 promoter, KKLEB tox, MITF TRPM1 inh, Shn3 3UTR inh)
CCCc1ccc(C(=O)NNc2cc(Cl)ccc2Cl)cc1	Shn3 3UTR inh 90
CCC(CC)C(=O)N(C)c1c(C)nc2c(OCc3ccc(F)c(F)c3)cccn12	none (no result: MITF TRPM1 inh)
COc1ccccc1OCC(=O)NCCSCc1ccc(Cl)cc1	Peg3 promoter 77
O=C(NCC1CCCO1)c1cc2c([nH]c3ccccc32)c(-c2cccc(Cl)c2)n1 (stereo unspecified)	Peg3 promoter 52.6 (no result: MITF TRPM1 inh)
CC(Oc1ccc(Br)cc1)C(=O)Nc1nc(-c2ccccn2)cs1 (stereo unspecified)	MITF TRPM1 inh 67.2
Cc1ccc(-c2ccc(CN3C(C)C(=O)N(Cc4cn(Cc5ccco5)nn4)CCS3(=O)=O)cc2)c(C)c1 (stereo unspecified)	none (no result: MITF TRPM1 inh)
O=C(/C=C/c1ccc(S(=O)(=O)N2CCOCC2)cc1)N1CCN(c2ccccc2)CC1	Peg3 promoter 66
CNC(=O)c1ccsc1NC(=O)c1ccc(S(=O)(=O)N2CCCc3ccccc32)cc1	Peg3 promoter 55 (no result: MITF TRPM1 inh)
O=C(CSc1nc(-c2ccccc2)nc2c1CCCC2)N1CCOCC1	none
CCCCn1nnnc1C(c1ccccc1)N1CCCN(Cc2ccc(F)cc2)CC1 (stereo unspecified)	none (no result: CF NFkB block, Peg3 promoter, KKLEB tox, MITF TRPM1 inh, Shn3 3UTR inh)
CC(C)C(NC(=O)C12CC3CC(CC(C3)C1)C2)C(=O)N/N=C/C1=C(N2CCOCC2)C(=C\c2ccc([N+](=O)[O-])cc2)/CC1 (stereo unspecified)	CF NFkB block 91, KKLEB tox -100
CCOC(=O)[C@]12CCCC=C1N(Cc1cccc3ccccc13)C(=O)[C@H](CC(=O)NCc1cccs1)C2	none (no result: CF NFkB block, Peg3 promoter, KKLEB tox, MITF TRPM1 inh, Shn3 3UTR inh)
O=C(CCCN1C(=O)/C(=C/c2ccccc2Cl)SC1=S)NNC(=O)c1ccncc1	HIF-2a inh 82.2
O=C(CCCN1C(=O)/C(=C/c2cccs2)SC1=S)Nc1ccccc1O	none
Cc1ccc(S(=O)(=O)Nc2ccc(O)c3cccnc23)cc1	CF NFkB block 59, Peg3 promoter 78, HIF-2a inh 84
CCOC(=O)c1cc2c(=O)n3ccccc3nc2n(C)c1=NC(=O)c1c(-c2c(F)cccc2Cl)noc1C	none
Cc1cc(-n2c(C)cc(C(=O)CSc3nncn3C)c2C)no1	Shn3 3UTR inh 90
O=C(NCC(=O)N1CCN(Cc2c(F)cccc2Cl)CC1)c1cccs1	none (no result: MITF TRPM1 inh)
COc1cc(Nc2ccn3nc(-c4ccccc4Cl)cc3n2)cc(OC)c1OC	none (no result: MITF TRPM1 inh)
CC(C)Oc1cc(F)ccc1-c1cc(C(=O)NCc2cccs2)[nH]n1	none (no result: MITF TRPM1 inh)
CCC/C=C/c1ccc(CN2C(C)C(=O)N(Cc3cn(Cc4ccco4)nn3)CCS2(=O)=O)cc1 (stereo unspecified)	none (no result: MITF TRPM1 inh)
CC1(C(=O)NS(C)(=O)=O)CCN1C(=O)C/C=C/c1ccccc1 (stereo unspecified)	none (no result: MITF TRPM1 inh)
Cc1c(CN(C)C(=O)C2CCC(=O)N(Cc3ccccc3F)C2)[nH]c2ccccc12 (stereo unspecified)	none (no result: MITF TRPM1 inh)
COc1ccccc1OCC(=O)c1[nH]c(C)c(C(C)=O)c1C	Shn3 3UTR inh 85
CCOC(=O)c1cnc2ccc(C)cc2c1Nc1ccc(N2CCOCC2)cc1	Peg3 promoter 79
CN(CC1CCCN(CCc2ccccc2F)C1)C(=O)c1cc2ccccc2o1 (stereo unspecified)	none (no result: MITF TRPM1 inh)
CCC(C)(C)NC(=O)C(c1ccc(F)cc1)N(Cc1cccc(OC)c1)C(=O)c1cnccn1 (stereo unspecified)	Peg3 promoter 58
Cc1c(CCOC(=O)CC23CC4CC(CC(C4)C2)C3)sc[n+]1CC(=O)c1ccc(Br)cc1	Shn3 3UTR inh 94
NC(CO)c1csc(NC(=O)Nc2ccccc2Cc2ccccc2)n1 (stereo unspecified)	none (no result: MITF TRPM1 inh)
CCCCCCCCCCCCCCC[C@@H](O)[C@@H](N)CO	Peg3 promoter 51
CCc1nc2ccc(C(=O)NCCN3CCNC3=O)cn2c1N(C)CCC(C)C	none (no result: MITF TRPM1 inh)
